Results published in PubChem BioAssay AID1117319 (Southern Research Institute, 2015).
The campaign covered roughly 260,000 compounds. About 1,500 (0.58%) were called active. Not shown: some 5% with an inconclusive outcome. A selection follows. Potency and affinity values are given separately. Values without a mark were called inactive.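 How the source made its calls: active means inhibition above a set limit at one or more doses, reproduced on every date tested; inconclusive means results disagree between test dates, or hit never tested in dose response; inactive means the rest.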

Target: Virion infectivity factor (Human immunodeficiency virus type 1 group M subtype B (isolate BH10)) + Virion infectivity factor (Human immunodeficiency virus type 1 group M subtype B (isolate BRU/LAI)) + Virion infectivity factor (Human immunodeficiency virus type 1 group M subtype B (isolate PCV12)) + Virion infectivity factor (Human immunodeficiency virus type 1 group M subtype B (isolate HXB2)) + DNA dC->dU-editing enzyme APOBEC-3G (Homo sapiens) (UniProt P69720+P69721+P69722+P69723+Q9HC16)
Assay: inhibitors of Vif binding to APOBEC3G peptide, primary screen, biochemical, TR-FRET, GST-Vif 1-94, biotin-A3G peptide, dose response retest (AID 1117319);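 further: Vif residues 1-94 fused to GST binding biotinylated APOBEC3G peptide 110-148; 0% = full assay without inhibitor and 100% = GST in place of GST-Vif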
Details: stronger effect = higher value

Compound	inhibition [%]
COc1ccccc1C(=O)N(CCN(C)C)c1nc2cc(C)cc(C)c2s1	-1.26
Cc1nc(NC(=O)COC(=O)/C=C/c2ccco2)c(Cl)cc1Cl	20.2
Cc1c(Cl)cnc(NC(=O)COC(=O)/C=C/c2ccco2)c1Cl	19.7
CCC1CCCCN1C(=O)CSc1nnc(N)s1 (stereo unspecified)	-4.63
O=C(NCC(c1ccco1)N1CCc2ccccc2C1)c1ccc(F)cc1 (stereo unspecified)	-9.45
COc1ccc(CCNC(=O)/C=C/C(=O)O)cc1	14.3
O=C(/C=C/c1ccco1)NCCc1ccccc1	0.33
CC1(C)Cc2nc3sc(C(=O)NCCCO)c(N)c3cc2CS1	-0.06
CCC1(C)Cc2nc3sc(C(=O)O)c(N)c3cc2CO1 (stereo unspecified)	32.8
COc1ccc(-c2ccc3c(c2)C2CC3CCN2C(=O)C(C)(C)C)cc1 (stereo unspecified)	-6.26
COc1ccc(Cc2nnc(SCC(=O)NC(C)c3ccccc3)o2)cc1 (stereo unspecified)	8.9
CCOC(=O)C1(C)NC(c2ccco2)C2C(=O)N(C)C(=O)C21 (stereo unspecified)	2.73
CCOC(=O)C1(CC)NC(c2ccco2)C2C(=O)N(CC)C(=O)C21 (stereo unspecified)	0.75
CCOc1ccccc1NC(=O)c1cc2ccccc2oc1=O	5.96
O=C(Nc1ccccc1)c1ccccc1N=Cc1ccccc1O	-0.3
O=c1[nH][nH]cc1C=Nc1ccccc1O	1.21
Cc1cccc(NC(=O)Cn2cnc3c(oc4ccccc43)c2=O)c1	4.28
CCCCn1c(SCC(N)=O)nnc1-c1ccco1	3.37
c1ccc(OCCCCN2CCOCC2)cc1	16.5
CCOC(=O)N1CC=C2C(C#N)=C(N)C(C#N)(C#N)[C@H](c3ccsc3)[C@H]2C1	9.32
CC(C)(C)OC(=O)N1CC=C2C(C#N)=C(N)C(C#N)(C#N)C(c3cccs3)C2C1 (stereo unspecified)	5.47

Compound	inhibition [%]
CC1CCN(c2nnc(NC(=O)Cn3c(=O)oc4ccccc43)s2)CC1	4.48
COC(=O)c1c(S(=O)(=O)N2CCOCC2)c(C)n(C)c1C	2.63
Cc1cn([C@H]2C[C@H](O)[C@@H](CNCc3ccccc3)O2)c(=O)[nH]c1=O	-4.57
CC1CN(C(=O)c2ccn(C)n2)CC(C)O1 (stereo unspecified)	-6.54
O=C1c2ccccc2C(=O)N1Cc1ccco1	6.23
CC1S/C(=N/N=C/c2ccco2)N(Cc2ccc(F)cc2)C1=O (stereo unspecified)	2.84
O=C1CS/C(=N/N=C/c2ccco2)N1Cc1ccc(F)cc1	10.9
O=C(CN1CCN(Cc2ccccc2)CC1)N/N=C\C=C/c1ccco1	29.4
CC1S/C(=N/N=C/c2ccco2)N(Cc2ccccc2)C1=O (stereo unspecified)	4.75
O=C(CN1C(=O)C(=O)N(Cc2ccco2)C1=O)NC1CCCCC1	10.2
CC(c1ccccc1)C1CC(=O)N(Cc2ccco2)C1=O (stereo unspecified)	1.07
O=C1C2C3CCC(C3)C2C(=O)N1Cc1ccco1 (stereo unspecified)	-17.6
O=c1cc(NCCc2ccccc2)c2ccccc2o1	-9.21
Cc1ccc(OCCNC(=O)CNC(=O)c2ccccc2Cl)cc1	-0.63
Cc1cc(C)c(S(=O)(=O)N2CCCC(C(=O)NCCC3=CCCCC3)C2)c(C)c1 (stereo unspecified)	9.17
O=C(N=C1SC2CS(=O)(=O)CC2N1Cc1ccccc1)C1CC1 (stereo unspecified)	-2.49
COc1ccc(CNc2nc(NCc3ccc(OC)c(OC)c3)n(C(=O)c3cccs3)n2)cc1OC	13.3
CC(C)N(Cc1nccn1C)C(=O)CC1C(=O)NCCN1Cc1ccc(F)c(F)c1 (stereo unspecified)	-8.55
COc1ccc(CN2CCNC(=O)C2CC(=O)N(Cc2nccn2C)C(C)C)c(OC)c1 (stereo unspecified)	-0.6
Cc1ccc(SCCOCCN2CCc3ccccc3C2)cc1	-8.65
C/C(Cl)=C/Cc1c(C)[nH]c2ccc(C)cc2c1=O	-1.26

Compound	inhibition [%]
COc1ccc(C(=O)N(C)C(C)c2nccs2)cc1OC1CCN(C(C)=O)CC1 (stereo unspecified)	-6.6
CC1(C)CC2(CC(c3ccccc3)c3ccc(O)cc3O2)NC(=S)N1 (stereo unspecified)	0.62
CC1(C)CC2(CC(c3ccccc3F)c3cc(Cl)c(O)cc3O2)NC(=S)N1 (stereo unspecified)	0.09
Cc1cc(C)c(C(=O)NC2CC(C)(C)Cc3c2cnn3-c2ccccc2)o1 (stereo unspecified)	1.78
O=[N+]([O-])c1ccc(/C=N/Nc2nc(N3CCCCCC3)nc(N3CCCCCC3)n2)o1	10.1
O=[N+]([O-])c1ccc(-c2ccc(/C=N/Nc3nc(N4CCCC4)nc(N4CCCC4)n3)o2)cc1	-1.43
COC(=O)C1=C(CS(=O)(=O)c2ccc(Cl)cc2)NC(=O)NC1c1ccc(O)cc1 (stereo unspecified)	9.59
CC(C)N(C(=O)CSc1nnc(-c2cc3ccccc3cc2O)n1Cc1ccco1)C(C)C	9.68
CC(=O)c1cccc(NC(=O)c2ccoc2C)c1	7.62
CC1(C)N=C(c2ccccc2)C(=O)N1	1.67
CC(C)[C@H](NC(=O)c1ccco1)C(=O)OCC(=O)c1ccc2c(c1)NC(=O)CO2	30.8
COc1cc(C(=O)NNC(=S)NC(=O)c2ccc(F)cc2)cc(OC)c1OC	13.5
CCN(CC)CCn1c2ccccc2c2nc3ccccc3nc21	-1.16
CCc1cc2c(=O)c(-c3nc4ccccc4n3C)c(C)oc2c(CN(CC)CC)c1O	-0.78
CC1=CN2C(=N)/C(=C/c3ccco3)C(=O)N=C2S1	14.9
CC1=CN2C(=N)/C(=C/c3ccc(Sc4ccc(C)cc4)o3)C(=O)N=C2S1	-0.88
O=C(Nc1cccc2c1[nH]c1ccccc12)C(F)(F)F	-2.08
COc1cc2[nH]c3c(Cl)ncnc3c2cc1OC	-0.29
COc1ccc2c([N+](=O)[O-])c(Cl)[nH]c2c1	21.2
